Assay results taken from PubChem BioAssay (NCATS).
Inconclusive results are not listed. Activity calls are given as the source filed them. Calls come from the whole dose curve; as a rule, active = well fitted inhibition curve with a large enough effect; inconclusive = small, poorly fitted or top-dose-only effect; inactive = flat fitted curve, though single readings scatter.

Experiments:
Assay in all cases: qHTS profiling for inhibitors of Plasmodium falciparum proliferation (AID 504749); note: nearly all actives have a fitted effect of over 60% in size
Conditions in all cases: P. falciparum in erythrocytes, SYBR Green DNA, 72 h; series mostly up to 28.7 µM
AA1029 = system: AA1029
Procedure, shortened: (§1)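 Three-day growth assay of blood-stage parasites in erythrocytes (0.3% parasitemia, 2.5% hematocrit) at 37 C, 5% CO2, quantified by SYBR Green DNA staining after overnight detergent lysis.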

AS120 = system: AS120
Procedure, shortened: as §1

ATS189 = system: ATS189
Procedure, shortened: as §1

ATS95 = system: ATS95
Procedure, shortened: as §1

C2A = system: C2A
Procedure, shortened: as §1

CP185 = system: CP185
Procedure, shortened: as §1

CP191 = system: CP191
Procedure, shortened: as §1

CP192 = system: CP192
Procedure, shortened: as §1

CP194 = system: CP194
Procedure, shortened: as §1

CP201 = system: CP201
Procedure, shortened: as §1

Measured: Potency

O=C(O)Cc1csc(-c2ccc(Cl)cc2)n1
inactive: all assays above

O=C1C(CCS(=O)c2ccccc2)C(=O)N(c2ccccc2)N1c1ccccc1 (stereo not given)
inactive: all assays above

CCc1ccc(C(=O)C(C)CN2CCCCC2)cc1 (stereo not given)
inactive: all assays above

CCC1Nc2cc(Cl)c(S(N)(=O)=O)cc2S(=O)(=O)N1 (stereo not given)
inactive: all assays above

FC(F)(F)C(F)(F)C(F)(F)C(F)(F)C(F)(F)C(F)(F)C(F)(F)C(F)(F)Br
inactive: all assays above

N#CCC(=O)NN
inactive: all assays above

Cc1c(-c2ccccc2)oc2c(C(=O)OCCN3CCCCC3)cccc2c1=O
inactive: all assays above

Nc1ccc(S(=O)(=O)Nc2cnc3ccccc3n2)cc1
inactive: all assays above

CC(=O)NCCCCCC(=O)O
inactive: all assays above

COc1cc(C(=O)N2CCCCCCC2)cc(OC)c1OC
inactive: all assays above

CC(=O)OC[C@H]1O[C@@H](n2ncc(=O)[nH]c2=O)[C@H](OC(C)=O)[C@@H]1OC(C)=O
inactive: all assays above

Cc1ccc(S(=O)(=O)NC(=O)NC2CCCC2)cc1
inactive: all assays above

CC(C)Nc1cccnc1N1CCN(C(=O)c2cc3cc(NS(C)(=O)=O)ccc3[nH]2)CC1
inactive: all assays above

O=C(O)C1(C(=O)O)CCC1.[NH2-].[NH2-].[Pt+2]
inactive: all assays above

Cc1c[nH]c2ccccc12
inactive: all assays above

COc1ccc(/C=N/NC(=O)c2ccncc2)cc1OC
inactive: all assays above

NC(N)=NCc1cccc(I)c1
inactive: all assays above

CC(C)CCCC(C)N (stereo not given)
inactive: all assays above

CC(=O)Nc1ccc(OCC(O)CNC(C)C)cc1 (stereo not given)
inactive: all assays above

CCCCCCCCCCCCSCCOCCO
inactive: all assays above

CCOC(=O)[C@H](CCc1ccccc1)N[C@@H](C)C(=O)N1[C@H](C(=O)O)C[C@H]2CCCC[C@@H]21
inactive: all assays above

N=C(N)N1CCc2ccccc2C1
inactive: all assays above

OC[C@H]1O[C@@H]2O[C@H]3[C@H](O)[C@@H](O)[C@@H](O[C@H]4[C@H](O)[C@@H](O)[C@@H](O[C@H]5[C@H](O)[C@@H](O)[C@@H](O[C@H]6[C@H](O)[C@@H](O)[C@@H](O[C@H]7[C@H](O)[C@@H](O)[C@@H](O[C@H]8[C@H](O)[C@@H](O)[C@@H](O[C@H]1[C@H](O)[C@H]2O)O[C@@H]8CO)O[C@@H]7CO)O[C@@H]6CO)O[C@@H]5CO)O[C@@H]4CO)O[C@@H]3CO
inactive: all assays above
